Results taken from PubChem BioAssay (NCI).
Compounds without any hit were thinned out: in the full panel of roughly 79,000, 15% have a hit. Unmarked numbers belong to inactive results. Cut-off read from the data, not from the text of the source: active = growth inhibition above about 70%; inactive = the rest.

assay: NCI Yeast Anticancer Drug Screen. Data for the cln2 rad14 strain (AID 165);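 note: 0% = growth equal to vehicle treated cultures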; conditions: S. cerevisiae cln2 rad14 strain, at 50.0 µM, hits give high values
Outline: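 Yeast strain cln2 rad14, bearing defects in cell cycle control and DNA repair, serves as the test system; values reflect growth inhibition compared with vehicle.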

Compared with `O=c1[nH]cnc2c1ncn2C1CCC(CO)O1` (stereo not given), `C=C1C(=O)OC2CCC3OC(C)(C)OC3C12` (stereo not given) is lower in growth inhibition: -0.1% for the first, -16.9% for the second.

Compared with `CC(C)C1=CC2=CCC3C(C)(COC(=O)CSC(C)(C)C)CCCC3(C)C2CC1` (stereo not given), `COc1ccc(CC(N)C(=O)N2CCCCC2)cc1` (stereo not given) is lower in growth inhibition: 18.6% for the first, 8.15% for the second.

Compared with `N#CC(CC(=O)c1ccccc1)c1ccccc1Cl` (stereo not given), `COC(=O)c1ccccc1C1CN=NC12Cc1c(C)ccc(C)c1C2=O` (stereo not given) is lower in growth inhibition: 17.6% for the first, 14.2% for the second.

Compared with `c1ccc(C2=NCCc3cc4c(cc32)OCO4)cc1`, `CCCCn1c2nc(=O)n(C)c(=O)c-2cc2ccccc21` is lower in growth inhibition: 10.1% for the first, -25.4% for the second.

Going from `COc1cc(-c2nnc3n2NC=C(C(=O)O)S3)cc(OC)c1OC` to `COc1ccc([N+](=O)[O-])c(C(OC(C)=O)OC(C)=O)c1OC(C)=O`, the growth inhibition rises from 5.45% to 9%.

Compared with `CC(=O)O[C@]12CCCCCC1C1(O)C(O)CCCC[C@H]12` (stereo not given in full), `CC(=O)Nc1nc2ncc(CN(C(C)=O)c3ccc(C(=O)O)cc3)nc2c(=O)[nH]1` is lower in growth inhibition: 4.45% for the first, -8.65% for the second.

Compared with `CC/C=N/Nc1cn[nH]c(=O)c1Cl`, `CCC1N=C(N)N=C(N)N1c1ccc(Cl)c(Cl)c1` (stereo not given) is lower in growth inhibition: 4.85% for the first, -8.7% for the second.

Compound `CCCCCCCCCCC1SCC(=O)N1c1nncs1` (stereo not given) has a growth inhibition of 10.2%.
